From PubChem BioAssay
TWEAK Fn14 block: inhibitors of TWEAK-Fn14 interaction signaling; inhibition, % at 10 µM; hit rate 2% among 360,000; AID 1159606; TWEAK-stimulated Fn14 reporter cells, luciferase luminescence, 8 h; in the data active = inhibition above about 50%
TROY signal inh: TROY signaling inhibition | inhibition, % at 10 µM | hit rate 0.98% among 360,000 | Q293 LMP1-TROYcd NF-kB luciferase reporter, 4 h;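 active = compounds whose plate-normalised and pattern-corrected inhibition of the luciferase reporter signal at the single screening dose is 50% or more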
LGR2 inh: inhibitors of bursicon-induced Drosophila LGR2 receptor cAMP signaling; AID 720647; hit rate 0.35% among 380,000; HEK293 LGR2, CRE-luciferase, bursicon-stimulated, 4 h; inhibition, % at 9.99 µM;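 active = drop in luminescence signal, shown as inhibition above about 50% in the replicate tests, limit read from the data, passing the limit was not always enough; inconclusive = probably only some replicates passing the limit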;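 also: agonist challenge used bursicon conditioned medium at about half maximal strength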
aDG glyco act: alpha-DG glycosylation activation; Pro5-aDG cells, alpha-DG glycosylation AlphaScreen (IIH6); 0% Pro5, 100% B10-LARGE cell signal; hit rate 0.22% among 360,000; activation, % at 10 µM;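 active = activation of at least 8% versus controls, or a plate z-score of at least 8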;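 also: Pro5 are CHO cells carrying HIG-tagged alpha-DG that lacks glycosylation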
EBV LMP1 NFkB: inhibitors of Epstein-Barr LMP1-induced NF-kappaB reporter | LMP1-induced NF-kappaB luciferase reporter cells, luminescence | inhibition, % at 12.5 µM | hit rate 0.69% among 350,000 | AID 504558; in the data active = inhibition above about 41%; inconclusive = no clear call, values can overlap the other calls
HSP90 refold inh: blocks HSP90-mediated luciferase refolding in reticulocyte lysate; Rabbit reticulocyte lysate, luciferase refolding luminescence, 3 h; inhibition, % at 5.6 µM; hit rate 0.91% among 290,000; AID 1789;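 active = inhibition above the screen-wide mean plus 3 SD, computed separately per campaign, cut at about 16% in these data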;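 also: inhibitors lower the luminescence because luciferase stays unfolded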
Large screens that a line does not name were inactive; ! = a repeat was not active. Compounds with a hit are over-represented: about 2.6% of the library has one in this group of screens.

CC(=O)OCC(=O)[C@@]1(O)CCC2C3CCC4=CC(=O)CCC4(C)C3C(=O)CC21C (stereo partly drawn)	none
COc1cc(NC(=O)COc2ccc(Cl)cc2)ccc1NC(=O)C(C)C	none
CCOC(=O)N1CCN(C(=O)C2CCC(CNS(=O)(=O)c3ccc(Cl)cc3)CC2)CC1 (stereo not drawn)	TWEAK Fn14 block 51 (no result: TROY signal inh, LGR2 inh)
O=C(NCC[C@@H]1CC[C@@H](NC(=O)c2cccnc2)[C@H](CO)O1)Nc1ccc(F)cc1	none (no result: TWEAK Fn14 block, TROY signal inh, aDG glyco act, EBV LMP1 NFkB, HSP90 refold inh)
COc1cccc(-c2csc(NC(=O)Nc3ccccc3)n2)c1	TWEAK Fn14 block 86, TROY signal inh 58
COCCCC/C(=N\OCCN)c1ccc(C(F)(F)F)cc1	EBV LMP1 NFkB 68!
COCC(=O)N1[C@H](C#N)[C@H](c2ccc(C3=CCCCC3)cc2)[C@@H]1CO	none (no result: TWEAK Fn14 block, TROY signal inh, aDG glyco act, EBV LMP1 NFkB, HSP90 refold inh)
COc1ccc(C(=O)OCC(=O)c2c[nH]c3ccccc23)c(OC)c1	none (no result: HSP90 refold inh)
C[C@@H]1CCCCO[C@H](CN(C)C(=O)Nc2cccc3ccccc23)[C@@H](C)CN([C@@H](C)CO)C(=O)c2cc(N(C)C)ccc2O1	none (no result: TWEAK Fn14 block, TROY signal inh, aDG glyco act, EBV LMP1 NFkB, HSP90 refold inh)
C=CCNC(=O)CN1C(=O)c2cccc3cccc1c23	none
O=C(CSc1nnc(-c2ccccc2Br)o1)N1CCOCC1	none
O=C(Nc1ccc2c(c1)OCCO2)C1CCN(C(=O)c2ccc(Br)cc2)CC1	none (no result: LGR2 inh)
Cc1cccc(N2CCN(C(=O)C3CCN(S(=O)(=O)c4cccc5nsnc45)CC3)CC2C)c1 (stereo not drawn)	TWEAK Fn14 block 56 (no result: LGR2 inh)
CC(C)C1Nc2c(O)cc(Cl)c([N+](=O)[O-])c2C2C=CCC21 (stereo not drawn)	TROY signal inh 58
Fc1ccc(-c2noc(-c3ccc4c(c3)CCO4)n2)cc1	TWEAK Fn14 block 61
Cc1cccc2sc(NC(=O)C3CCN(S(=O)(=O)c4cc([N+](=O)[O-])ccc4Cl)CC3)nc12	TWEAK Fn14 block 54
COc1cc(-c2noc(C)c2/C=C/c2ccc(OC(C)=O)cc2)cc(OC)c1OC	TWEAK Fn14 block 52
CC(C)CNS(=O)(=O)c1ccc(CCC(=O)O)cc1	none (no result: LGR2 inh)
O=C(COC(=O)c1cc(S(=O)(=O)Nc2ccccc2Cl)ccc1O)Nc1nc2ccccc2s1	TROY signal inh 60.1
O=C(Cc1cccnc1)N1CC2(C1)[C@H](c1ccccc1)[C@H](CO)N2C(=O)C1CCCCC1	none (no result: TWEAK Fn14 block, TROY signal inh, aDG glyco act, EBV LMP1 NFkB, HSP90 refold inh)
COc1ccc(NC(=S)NC(NC(=O)c2cccc(Cl)c2)C(Cl)(Cl)Cl)c([N+](=O)[O-])c1 (stereo not drawn)	none (no result: LGR2 inh)
Cc1ccc(C(=O)/C=C\C(=O)c2ccc(C)cc2)cc1	none
Cn1/c(=N/NC(=O)c2ccccc2Br)sc2ccccc21	EBV LMP1 NFkB 49
COc1ccc(NC(=O)Nc2ccc3c(c2)CC(=O)N([C@@H](C)CO)C[C@H](C)[C@@H](CN(C)C(=O)Nc2ccccc2)O3)cc1	none (no result: TWEAK Fn14 block, TROY signal inh, aDG glyco act, EBV LMP1 NFkB, HSP90 refold inh)
CN(c1ccccc1)S(=O)(=O)c1cccc(NC(=O)c2cccc(C#N)c2)c1	none (no result: HSP90 refold inh)
Cc1ccc(-c2csc(NC(=O)CSc3nc4ccccc4[nH]3)n2)cc1	TWEAK Fn14 block 72, TROY signal inh 57
CC(=O)c1ccc(N=Nc2ccc(C)cc2)cc1	TWEAK Fn14 block 68, TROY signal inh 61, LGR2 inh 73
Cn1cnc(S(=O)(=O)N2CC[C@@H]3[C@H](CO)Nc4ccc(C#Cc5ccccc5F)cc4[C@@H]32)c1	none (no result: TWEAK Fn14 block, TROY signal inh, aDG glyco act, EBV LMP1 NFkB, HSP90 refold inh)
COc1ccc(Cn2c(C3CCCCC3)nc3c(c(=O)c4ccccc4n3C)c2=O)cc1	none (no result: TWEAK Fn14 block, TROY signal inh, LGR2 inh, aDG glyco act, EBV LMP1 NFkB)
COc1ccc(S(=O)(=O)N2CCC(C(=O)NC3CC3)CC2)cc1OC	EBV LMP1 NFkB 67
CCc1nnc(NS(=O)(=O)c2ccc(N/C=C\C(=O)c3ccc(F)cc3)cc2)s1	TROY signal inh 73
CC(C)NC(=O)N1CC(=O)N2[C@H](CO)[C@H](c3ccc(C#CCN(C)C)cc3)[C@@H]2C1	none (no result: TWEAK Fn14 block, TROY signal inh, aDG glyco act, EBV LMP1 NFkB, HSP90 refold inh)
O=C(Cc1ccccc1F)Nc1nc(-c2ccc(F)cc2)cs1	TWEAK Fn14 block 51.6, TROY signal inh 57.6
O=C(Nc1nnc(SCC(=O)N2CCOCC2)s1)c1ccccc1	TWEAK Fn14 block 71, TROY signal inh 73
CCOc1ccc(C(=O)Nc2nnn(CC)n2)cc1	HSP90 refold inh 16 (no result: LGR2 inh)
